An excerpt weighted towards active compounds, which were near 10% of everything screened.
HP1b chromo inh – inhibitors of HP1-beta chromodomain binding to methylated histone tails. P83916. AlphaScreen HP1-beta / biotin-H3K9me3 peptide binding. Potency, µM (top dose mostly 114 µM), for inactives: at the highest dose activity change, negative = inhibition, usual class: inhibitors. actives 0.56% (n = 390,000). AID 540317; further: potency means the concentration at half of the fitted maximal effect; nearly all actives have a fitted effect of over 70% in size
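HP1-beta protein (50 nM final) preincubated 30 min at room temperature with biotinylated H3(1-18)K9me3 peptide (50 nM) in PBS pH 7.4, 0.01% Tween-20, then compound added for 30 min. AlphaScreen streptavidin donor/nickel chelate acceptor beads (10 ug/mL final), 30 min dark, luminescence read.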
CtBP-E1A inh – CtBP/E1A binding inhibition; AlphaScreen GST-E1A/His-CtBP binding, 1536-well; hits give low values; activity change, % (concentration not given with the values); actives 0.49% (n = 340,000); in the data active means activity change below about -65%; inconclusive means mostly about -30% to -63%; further: on the % scale 0 is the no-effect control and ±100 the full control effect
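Steps: dispense buffer (Tris pH 8.0, NaCl 300 mM, TCEP 1 mM, BSA, Tween 20); add 5X protein mix (GST-E1A, His-CtBP, 125 nM each); pin 23 nL compound; 2 h at 37 °C, dark; add 5X beads (50 ug/mL); 1 h; read.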
BAZ2B block – inhibitors of human BAZ2B bromodomain; Q9UIF8; AlphaScreen BAZ2B-H3K14Ac peptide displacement; Potency, µM (doses to about 114 µM), inactives show top-dose activity change, negative = inhibition, usual class: inhibitors; actives 4.4% (n = 360,000); AID 504333; further: potency means the concentration at half of the fitted maximal effect; on the % scale 0 is the no-effect control and ±100 the full control effect; nearly all actives have a fitted effect of over 60% in size
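Compounds, titrated to a top concentration of 110 uM, were incubated 30 min at room temperature with preformed BAZ2B/acetyl-K14 H3 peptide complex (50 nM each). Proximity signal was measured by AlphaScreen after 20 min with beads.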
JMJD2A Tudor inh – blocks the human JMJD2A Tudor domain. O75164. AlphaScreen JMJD2A-Tudor / H3K4me3 peptide binding. Potency, µM (series often up to 114 µM), without a hit: at the top dose activity change, negative = inhibition, hits mostly inhibitors. actives 4.4% (n = 390,000). AID 504339; further: potency means the concentration at half of the fitted maximal effect; on the % scale 0 is the no-effect control and ±100 the full control effect; nearly all actives have a fitted effect of over 50% in size
Six1-Eya2 inh – Six1/Eya2 interaction inhibition; activity change, % (no concentration beside the values); actives 0.56% (n = 360,000); AID 651725; AlphaScreen GST-Six1/His-Eya2 binding, biochemical; hits give low values; in the data active means activity change below about -65%; inconclusive means mostly about -30% to -63%; further: on the % scale 0 is the no-effect control and ±100 the full control effect
Target sequence (O00167 whole entry, looked up): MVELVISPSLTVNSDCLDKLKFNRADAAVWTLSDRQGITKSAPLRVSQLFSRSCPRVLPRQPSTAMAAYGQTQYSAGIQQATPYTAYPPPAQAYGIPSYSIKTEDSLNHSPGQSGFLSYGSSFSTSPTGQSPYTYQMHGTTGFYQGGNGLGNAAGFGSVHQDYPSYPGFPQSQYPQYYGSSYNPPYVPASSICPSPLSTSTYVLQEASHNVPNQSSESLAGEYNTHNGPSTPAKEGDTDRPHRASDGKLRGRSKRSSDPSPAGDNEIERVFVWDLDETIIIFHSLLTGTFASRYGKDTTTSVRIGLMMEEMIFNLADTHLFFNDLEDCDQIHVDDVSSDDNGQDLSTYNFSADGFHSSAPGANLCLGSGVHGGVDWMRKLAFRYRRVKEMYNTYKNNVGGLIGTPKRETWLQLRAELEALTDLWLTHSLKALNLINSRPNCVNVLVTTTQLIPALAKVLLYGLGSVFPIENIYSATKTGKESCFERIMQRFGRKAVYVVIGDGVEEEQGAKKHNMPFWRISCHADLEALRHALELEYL
Target sequence (Q15475 whole entry, looked up): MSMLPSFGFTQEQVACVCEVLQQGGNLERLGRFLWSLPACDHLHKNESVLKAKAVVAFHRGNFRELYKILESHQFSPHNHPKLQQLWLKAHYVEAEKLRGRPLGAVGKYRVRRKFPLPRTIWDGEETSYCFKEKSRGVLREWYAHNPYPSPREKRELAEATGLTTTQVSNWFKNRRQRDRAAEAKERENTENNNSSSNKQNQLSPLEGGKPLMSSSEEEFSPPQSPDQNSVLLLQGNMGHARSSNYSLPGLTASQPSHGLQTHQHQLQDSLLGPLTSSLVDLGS
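GST-Six1 + His-Eya2 (5X stock: 250/500 nM); Tris pH 8.0, 300 mM NaCl, 0.05% BSA, 0.02% Tween 20; GSH donor/Ni acceptor beads; 1 h 37 °C dark; AlphaScreen readout.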
G9a inh – inhibitors of human histone lysine methyltransferase G9a | Q96KQ7 | G9a H3K9 monomethylation, AlphaScreen, 2 h | Potency, µM (series often up to 102 µM), without a hit: at the highest dose activity, negative = inhibition, hits mostly inhibitors | actives 8.8% (n = 350,000); further: potency means the concentration at half of the fitted maximal effect; on the % scale 0 is the no-effect control and ±100 the full control effect; nearly all actives have a fitted effect of over 75% in size
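Methyltransferase reactions run at room temperature for 2 h (20 nM enzyme, 500 nM biotin-H3K9 peptide, 20 uM SAM) after a 15 min compound preincubation; product detected by AlphaScreen beads and anti-H3K9me1 antibody.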
* hit, by the source's call; ? = inconclusive; · = no result given; [ ] = remark or other dose. Unless noted, the call rests on the fitted dose curve; in most records, active means well fitted inhibition curve with a large enough effect; inconclusive means small, poorly fitted or top-dose-only effect; inactive means no such curve, though single readings can be large or run the other way.

SMILES | HP1b chromo inh | CtBP-E1A inh | BAZ2B block | JMJD2A Tudor inh | Six1-Eya2 inh | G9a inh
COc1ccc(/C=N/NC(=O)Nc2cccc3nsnc23)cc1 | 11.0% | 5.2 | -28.2% | 70.8µM* | -18.3 | -0.4%[59 µM]
Cc1ccc(C(=O)O)cc1NC(=O)C1=CSCCO1 | 53.3% | · | -7.2% | 14.4% | 19.1 | 50.1µM*
COc1ccc(N2CCN(C(=O)c3ccc4c(c3)NC(=O)C(CSCc3c(F)cccc3Cl)N4)CC2)cc1 (stereo not drawn) | · | · | -33.4%[57.1 µM] | · | · | 31.6µM*
Clc1ccc(OCCn2ccnc2)c(Cl)c1 | ? | 0.5 | 50.1µM* | 3.55µM* | 1.4 | ?
COc1cccc(NS(=O)(=O)c2cc3c4c(c2)C(C)C(=O)N4CCC3)c1 (stereo not drawn) | 34.1% | · | -7.6% | -8.1% | · | -41.3%[59 µM]
CN(C(=O)CSc1n[nH]c(N)n1)C1CCCCC1 | 8.0% | -1.6 | · | -17.8% | 4.8 | ·
Cc1ccc(C(=O)NCCCNC(=O)c2ccccn2)cc1 | 25.3% | 6.3 | -14.3% | -12.4% | 1.3 | 16.6%
O=c1c2ccccc2c2ccccc2c(=O)n1-c1ccccc1 | 7.3% | 3.3 | -25.0% | -3.6% | -0.3 | 50.1µM*
Fc1ccc(CNc2nc3ccc(Cl)cc3n3nnnc23)cc1 | 5.7% | · | -0.6% | -12.3% | · | 4.4%[59 µM]
Cc1c(Cl)cccc1NC(=O)c1ccc2nc(C(C)C)oc2c1 | 30.7%[57 µM] | · | 2.6% | 2.6% | · | -3.7%[59 µM]
CCC(CO)Oc1cc(NCc2ccc(F)cc2)c2ncn(C(C)C)c2c1 (stereo not drawn) | ? | -3.6 | · | 56.2µM* | -6.7 | ·
CCOC(=O)c1cc(-c2ccccc2)n(CC(=O)Nc2cc(Cl)c(OC)cc2OC)c1C | 55.0% | · | 3.8% | -11.5% | · | -20.8%[59 µM]
O=C(O)Cc1sc(Nc2ccccc2)nc1-c1ccc(Cl)cc1 | ? | 4.3 | -27.9% | 44.7µM* | 12.7 | 17.8µM*
Cc1ccc2c(c1)c1n[nH]c(=S)nc1n2CCc1ccccc1 | 18.4% | · | -1.0% | -20.5% | 0.0 | 1.3%
Cc1cc(N2CCN(c3ncccn3)CC2)nc2c(C)cccc12 | 59.3% | 4.0 | 70.4% | 12.9% | 4.7 | 32.6%
Brc1cccc(-c2nnn3c2nc(N2CCCCC2)c2ccccc23)c1 | 122.1% | · | 29.2% | 18.2% | · | 57.5%[59 µM]
O=C(CSc1ncnc2scc(-c3ccccc3)c12)N1CCN(Cc2ccc3c(c2)OCO3)CC1 | ? | -2.3 | ? | ? | -27.0 | 44.7µM*
Oc1ccc(Br)cc1/C=N/n1c(-c2ccccc2)n[nH]c1=S | -14.0% | · | ? | ? | 0.5 | ·
O=C(CN1CCCC1)Nc1ccc(OCc2ccccc2)cc1 | 14.9% | · | -17.0% | -13.0% | 1.6 | ?
Cc1cc(OCC(=O)NNC(=S)NC(=O)c2cccs2)ccc1Cl | 11.8% | 8.8 | -1.2% | -15.6% | 7.2 | 31.6µM*
COc1ccc(C(=O)NCc2ccc3c(c2)CCN3C(=O)c2cccc(C)c2)cc1OC | 37.3% | · | -10.5% | -18.0% | · | -9.9%[59 µM]
Cc1nn(C)cc1-c1n[nH]c(=S)n1-c1ccc(Cl)cc1 | -13.8% | 10.4 | -9.5% | 3.16µM* | 5.9 | 5.62µM*
COc1ccc(CCNC(=O)c2ccc3c(c2)N(Cc2cc(C)ccc2C)C(=O)c2ccccc2S3=O)cc1OC (stereo not drawn) | 4.5% | · | -25.1% | -18.5% | · | -27.8%[59 µM]
CCc1nc2nc(C)cc(Nc3cc(C)ccc3C)n2n1 | 41.8% | · | -13.5% | -4.1% | · | -3.1%[59 µM]
CN1CCN(c2nc(-c3cccs3)cs2)CC1 | -15.0% | 0.0 | ? | ? | 8.4 | 35.5µM*
SMILES | HP1b chromo inh | CtBP-E1A inh | BAZ2B block | JMJD2A Tudor inh | Six1-Eya2 inh | G9a inh
O=C(CCn1nc(-c2ccc(Cl)cc2)c2ccccc2c1=O)Nc1ccc(OC(F)(F)F)cc1 | 48.0% | · | -24.0% | -6.7% | · | -25.2%[59 µM]
CC(=O)c1ccc(C(=O)N(Cc2cccnc2)c2nc3c(Cl)cccc3s2)cc1 | 17.3% | · | ? | -33.4% | · | -16.7%[59 µM]
COc1ccc(-n2c(=O)c3ccc(C(=O)NCc4ccc(C)cc4)cc3n(CC(=O)Nc3ccc(F)cc3)c2=O)cc1 | 25.6% | · | · | 0.7% | · | 1.6%[59 µM]
Cc1ccc(C(=O)n2c(=S)nc3ccccn32)cc1 | · | · | 9.4% | · | · | 25.1µM*
Cc1ccc(N(Cc2ccccc2)C(=O)c2ccc(F)c(S(=O)(=O)N3CCOCC3)c2)cc1 | -0.7% | 3.5 | -4.1% | -17.1% | 3.5 | 44.7µM*
CS(=O)(=O)NCC(c1ccco1)N1CCN(c2ccccc2)CC1 (stereo not drawn) | 1.8% | · | -6.8% | -18.2% | · | 2.9%[59 µM]
COc1ccccc1CN1CCSCC1 | 70.8µM* | -2.8 | 50.1µM* | 6.31µM* | -10.7 | ?
COc1cccc(/C(C#N)=C/c2c(-c3ccc(Cl)cc3)nc3c(C)cccn23)c1 | ? | ? | ? | ? | -25.7 | 10µM*

High-throughput results from PubChem BioAssay.
